Reference: the supplement of paper PMC6555819

Tests used:
Assay in all cases: PBM binding z-score (relative to random genomic background probes); higher = stronger binding; sequences stand for … in GC…GCGATTGACAGCGTAGAATGAAGG
[1] = tested on: FXR:RXRa (NR concentration 270 nM, RXRa partner concentration 90 nM)
In short: (§1)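 For binding z-scores, the reference was random background probes on custom Agilent 4×180K protein-binding microarrays. These arrays were incubated 1 h with ligand-free nuclear receptor dimers in PBS pH 7.4, 2% milk, 0.02% Triton X-100, 1 mM DTT, 0.2 mg/mL BSA and 0.4 mg/ml salmon testes DNA. Fluorescence was scanned after antibody detection of each partner (one per run) and regression-normalized.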

[2] = tested on: LXRa:RXRa (NR concentration 270 nM, RXRa partner concentration 90 nM)
In short: as §1

[3] = tested on: LXRa homodimer (NR concentration 270 nM)
In short: as §1

[4] = tested on: LXRb:RXRa (NR concentration 270 nM, RXRa partner concentration 90 nM)
In short: as §1

[5] = tested on: LXRb homodimer (NR concentration 270 nM)
In short: as §1

[6] = tested on: PPARa:RXRa (NR concentration 270 nM, RXRa partner concentration 90 nM)
In short: as §1

[7] = tested on: PPARg:RXRa (NR concentration 180 nM, RXRa partner concentration 90 nM)
In short: as §1

[8] = tested on: PPARg:RXRa 270nM:90nM, anti-RXR (NR concentration 270 nM, RXRa partner concentration 90 nM)
In short: as §1

[9] = tested on: PPARg:RXRa 30nM:10nM, anti-RXR (NR concentration 30 nM, RXRa partner concentration 10 nM)
In short: as §1

[10] = tested on: PPARg:RXRa 90nM:30nM, anti-RXR (NR concentration 90 nM, RXRa partner concentration 30 nM)
In short: as §1

Sequence	PBM binding z-score [1]	PBM binding z-score [2]	PBM binding z-score [3]	PBM binding z-score [4]	PBM binding z-score [5]	PBM binding z-score [6]	PBM binding z-score [7]	PBM binding z-score [8]	PBM binding z-score [9]	PBM binding z-score [10]
CAAACTAGGTCACCCGAAGGTCAAAGTCCGCATG	6.1	6.03	4.86	5.07	1.57	6.24	9.64	8	5.77	7.5
ACAGACAGATGAGTGAAGGTAACTCAGCTGGACG	0.536	-0.0158	-0.336	-0.328	-0.174	-0.0253	0.883	0.561	0.259	0.0616
ATCGAAAGGTGGTGAGGTGAGTATACAGAAAGGC	0.483	0.31	0.284	0.389	0.161	0.744	0.668	0.261	0.347	0.438
TGAATGAGGTTATAAGTTCAGGGAACGTTGCAAA	2.81	2.69	0.29	1.88	-0.136	3.66	2.09	3.38	1.55	2.71
AACTCTAGGTAAAGTTCAGTGAAAGATCGATAGA	0.741	1.51	1.46	1.06	0.134	2.44	3.7	4.77	2.77	4.53
TCATATAGGTAATACTGGTGAAAGTCGGCATCTA	0.82	1	0.397	0.738	0.101	1.29	0.902	2.27	3.82	3.28
CGAACGAGGGCATGAGTTGATAGTAAATGCCGAT	0.719	0.489	-0.433	0.273	-0.709	1.27	1.45	1.26	0.122	0.578
CCTACTGGGCCAAAAAGGGCATTGATGCCGATAA	-0.479	-0.109	-0.296	-0.0231	-1	1.12	0.538	1.32	-0.152	0.651
ATGTGTAGGTTATCGGGTCATTCAGTTTGCGCAT	3.54	3.13	1.9	3.3	1.26	4.08	4.09	4.29	1.54	3.43
CCTTACGGGTCACTGACATGTTATAGCATTTGGA	5.55	3.84	0.306	3.54	0.233	5.2	4.42	4.66	2.21	3.45
TATACATGGTCAAAGGCCAGAGTACGAATGTCGA	0.397	0.672	0.238	0.37	0.623	1.64	3.14	4.34	2.32	4.31
ACATGTAGGTTATCGGGTCATTCAGTTTGCGCAT	3.45	3.33	1.98	3.33	1.7	4.49	6.1	5.23	2.59	4.9
CCTAGCAGGACAGGGTCACTCAAGCATTTCGCTT	2.28	1.99	-0.28	2.4	-0.799	3.41	0.993	1.68	-0.413	0.404
ACTATTAGTTGACTTCGGGCAACCGATACGACGC	0.0947	0.0355	0.567	0.0208	0.752	-0.237	0.757	0.358	0.0391	0.162
ATATGTAGGTTACATCCAGGTCATTCAGGCTATG	2.67	4.56	3.72	3.08	0.989	4.38	5.7	4.88	2.67	4.04
AGTCAAAGTTCACTAGGTAACGTAAGATTCAGCT	5.37	5.1	3.04	3.17	1.11	5.11	7.61	6.5	3.74	6.12
GTACCAAGGTGAATCGGTCGTTGATGAGTAGGCG	0.346	0.0414	-0.326	-0.181	-0.693	1.05	0.567	0.624	-0.427	0.0488
CTCGAAAGGTCGATTGAGGTGAGTATACGGATAA	4.35	3.38	-0.0633	2.93	0.38	4.12	1.66	2.47	0.642	1.43
GCGACTGGGGCTTCAGCAGGTTACCATAACTTAA	-0.296	-0.21	-0.373	0.63	-0.572	0.478	-0.166	-0.624	-0.435	-0.762
CCTCGGACGACAGAAGGTCAGAGCTGTCCGCTTT	1.1	1.53	0.0414	1.18	-0.358	1.83	-0.153	-0.0801	-1.06	-0.472
GGAACGAGGGCATGTTGATAGCAGAGTTTGATGG	0.438	-0.0957	0.0371	0.12	-0.293	0.843	0.848	0.668	0.0112	-0.104
CCTACTTGGTCAAGGTCACACACGCTATAGGTAC	4.25	4.24	2.32	4.05	1.7	4.33	3.75	3.87	1.38	2.72
GCTGCTAGGTCAACTGATGCTCAGCTAAAGCTCG	4.03	2.63	-0.106	1.88	-0.349	3.79	2.66	3.35	0.299	2.26
TCTATTAGTTGAAGCGCAACCGACGAGTCCGTTT	0.428	0.488	-0.0421	0.375	0.082	0.55	-0.192	1.85	3.58	2.67
ATCGAAAGGTCGTGAGGTTAGTATACAGAAAGGC	5.61	4.18	0.638	3.63	0.777	5.04	3.95	4.19	1.92	3.08
